The campaign covered roughly 310,000 compounds. About 17,000 (5.5%) were called active. Roughly 11% stayed inconclusive and do not appear here. The sample holds actives, similar compounds and a random draw of the others, so the mix is not that of the screen. Unmarked numbers belong to inactive results. Calls come from the whole dose curve; as a rule, active = well fitted inhibition curve with a large enough effect; inconclusive = small, poorly fitted or top-dose-only effect, or effect the other way; inactive = no such curve, though single readings can be large or run the other way.
Target: Nuclear receptor ROR-gamma (Mus musculus) (UniProt P51450)
Assay: qHTS for inhibitors of ROR gamma transcriptional activity; note: nearly all actives have a fitted effect of over 60% in size
Conditions: Drosophila S2 Gal4-RORgamma UAS-luciferase reporter, 20 h; series mostly up to 53.6 µM; activity change, negative = inhibition: at the top concentration
Summary of the method: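 Schneider cells (Drosophila), stable Gal4 DBD–ROR gamma + UAS-luc; 1 hr cmpd preincubation; Cu2+ induction 700 uM final; 20 hr ambient; luminescence.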
% is set by controls: 0 for no effect and ±100 for the full control effect; potency is the fitted concentration of half-maximal effect.

Chain of Nuclear receptor ROR-gamma (Mus musculus) (P51450 whole entry, looked up): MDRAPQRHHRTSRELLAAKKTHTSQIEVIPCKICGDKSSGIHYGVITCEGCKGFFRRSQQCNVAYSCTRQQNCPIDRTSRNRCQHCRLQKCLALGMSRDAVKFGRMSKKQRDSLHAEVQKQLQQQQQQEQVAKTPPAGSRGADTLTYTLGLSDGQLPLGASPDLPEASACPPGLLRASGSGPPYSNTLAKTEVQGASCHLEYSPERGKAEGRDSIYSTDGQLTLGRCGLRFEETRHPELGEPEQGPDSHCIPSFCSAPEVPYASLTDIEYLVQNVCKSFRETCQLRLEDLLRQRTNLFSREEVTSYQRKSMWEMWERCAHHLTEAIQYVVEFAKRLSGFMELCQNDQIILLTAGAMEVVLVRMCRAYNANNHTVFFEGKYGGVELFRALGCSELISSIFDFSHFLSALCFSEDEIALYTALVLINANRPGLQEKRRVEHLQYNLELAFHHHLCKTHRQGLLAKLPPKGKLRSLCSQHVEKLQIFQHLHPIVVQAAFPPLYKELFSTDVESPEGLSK

SMILES | activity change, negative = inhibition | Potency
CC(=O)c1ccc(NC(=O)CCNS(=O)(=O)c2cc(Br)cnc2N)cc1 | 12.9% | –
Cc1ccc(-c2nc(CS(=O)(=O)CC(=O)NCc3ccc4c(c3)OCO4)c(C)o2)cc1 | -22.5% | –
OC(c1ccc(Cl)cc1)C(CN1CCOCC1)c1ccccc1 (centres undefined) | 3.28% | –
CCOC(=O)NN1C(=O)c2ccccc2NC1c1cccc(O)c1 (centres undefined) | 16.3% | –
O=C(Cc1ccccc1)Nc1ccc(NC(=O)c2cccnc2)cc1 | 28.3% | –
COc1c(Cl)cc(C(=O)Nc2ccc(Cl)cn2)cc1Cl | -2.59% | –
CSc1ccccc1NC(=O)CN(C)CC(=O)Nc1ccc(Cl)cc1[N+](=O)[O-] | – | 11.2 µM (active)
CCCn1nnnc1NC(=O)COc1ccc(Cl)cc1C | – | 0.891 µM (active)
Cc1occc1C(=O)Nc1nnc(C2CCCCC2)s1 | 0% [at 10 µM] | –
CC(C)OCCCNC(=O)CN1C(=O)/C(=C/c2ccccc2F)Oc2ccccc21 | -0.186% | –
Cc1cccc(NC(=O)c2cccnc2Cl)n1 | 7.82% | –
CCOc1ccc(NC(=S)N2CCC(N(C)CC3CCCO3)CC2)cc1 (centres undefined) | -15.5% | –
COc1cc(/C=N/NC(=O)c2ccoc2C)ccc1OCCN1CCCCC1 | -8.8% | –
O=S1(=O)N=C(N(CCO)/N=C/c2ccccc2F)c2ccccc21 | -1.86% | –
CC(C)c1nc(SCC(=O)Nc2cccc(C(=O)O)c2)c2c3c(sc2n1)CCCC3 | 10.5% | –
S=c1nc(C23CC4CC(CC(C4)C2)C3)nc2sccn12 | – | 7.94 µM (active)
CN(C(=O)CC1C(=O)NCCN1Cc1ccc(F)cc1Cl)C1CCCCC1 (centres undefined) | – | 11.2 µM (active)
COc1ccc(C(=O)Nc2ccccc2C(=O)N/N=C/c2ccccc2OC)cc1 | – | 15.8 µM (active)
COc1cccc(C(=O)Nc2ccc(N3CCCC3)cc2)c1 | 7.72% | –
c1csc(-c2nc(-c3ccncc3)no2)c1 | -25.3% | –
O=C(CN1C(=O)/C(=C\c2ccccc2F)SC1=S)Nc1nc2ccccc2s1 | – | 11.2 µM (active)
O=C(Nc1ccccc1)OCc1cc(-c2ccc(Cl)cc2)on1 | 0.919% | –
COC(=O)[C@H](C)NC(=O)Nc1ccc(OC(F)(F)F)cc1 | 5.22% | –
Cc1cnc(NC(=O)c2ccc(Cl)nc2)s1 | – | 15.8 µM (active)
CN(C(=O)COc1ccccc1)c1nnc(-c2ccncc2)s1 | -43.6% | –
N/C(=N\OC(=O)Nc1ccc(Cl)c(Cl)c1)c1ncc(C(F)(F)F)cc1Cl | 7.87% | –
O=C(CN1CCN(c2ccccc2)CC1)Nc1ccc(F)cc1 | 21.6% | –

SMILES | activity change, negative = inhibition | Potency
CCC1(CC)Cc2ccccc2-c2nc(CCl)[nH]c(=O)c21 | – | 11.2 µM (active)
CC(=O)N1CCN(CC(c2ccccc2)c2ccccc2)CC1 | -3.77% | –
COC(=O)c1ccc(NC(=S)NN2CCOCC2)cc1 | 31.5% | –
CC(=O)Nc1c2c(nn1-c1ccc(C)cc1C)CS(=O)C2 (centres undefined) | -12.4% | –
O=c1c(-c2cccc(Cl)c2)c[nH]n1-c1ccccc1 | 35.9% | –
COc1ccc(S(=O)(=O)N(CC(=O)N/N=C/c2ccccc2C(=O)O)c2ccccc2OC)cc1 | -9.74% | –
COc1cc(/C=N/O)ccc1OCc1ccc([N+](=O)[O-])cc1 | -23% | –
CCCc1nc(SCC(=O)Nc2ccc(S(=O)(=O)N(C)C)cc2)c2ccccc2n1 | 7.51% [at 10 µM] | –
Cc1ccc(C(=O)N2CC(=O)Nc3ccc(F)cc3C2c2ccc(F)cc2)cc1 (centres undefined) | 40.3% | –
CC(C)CCn1cnc2c1c(=O)n(CC(=O)NC(N)=O)c(=O)n2Cc1ccccc1 | 5.14% | –
CC(O)CNCCOc1cccc(Oc2ccccc2)c1 (centres undefined) | -10.9% | –
CC1(C)Cc2c(sc(NC(=O)C(=O)NCC3CCCO3)c2C(=O)O)CO1 (centres undefined) | -26% | –
COc1ccc(CNC(=O)/C(C#N)=C/c2cccc(OC)c2OC)cc1 | -22.3% | –
COc1ccccc1/C=C/C(=O)NC(=S)N1CCOCC1 | – | 7.08 µM (active)
CCn1c(=S)sc2c(=O)n(CC(=O)Nc3ccc(OC)cc3)c(C)nc21 | -10.3% | –
O=C(NCc1ccc2c(c1)OCO2)c1cc(F)c(F)cc1Cl | -6.24% [at 1.91 µM] | –
Cc1cc(Oc2ccccc2)nc(N2CCOCC2)n1 | 23.6% | –
COc1ccccc1-n1c(CNC(=O)c2ccccc2)nnc1SCC(=O)Nc1nnc(C)s1 | 6.05% | –
CCOC(OCC)c1ccc(/C=C\c2nccc(N)n2)cc1 | -4.15% | –
Nc1nnn(CC(=O)N/N=C/c2ccc(O)cc2)n1 | -0.319% | –
Cc1cc(C)n(-c2c(F)c(F)c(COC(=O)c3ccccc3)c(F)c2F)n1 | 22% | –
O=C(NCCOc1ccccc1)c1ccccc1 | 15.7% | –
CCOC(=O)c1cc2c(nc1NC(=S)Nc1ccccc1)CC(C)(CC)OC2 (centres undefined) | – | 3.55 µM (active)
COc1ccc2[nH]c(C)c(CCN(Cc3cccs3)C(=S)Nc3ccccc3OC)c2c1 | 38.3% | –
COc1cc(/C=C(\C#N)c2nc3ccccc3[nH]2)ccc1O | 15.4% | –
C=C(Br)Cn1c(CCCC)nc2ccccc21 | – | 15.8 µM (active)
C/C(=N\NC(=O)NC1CCCCC1)c1ccc(OC(F)F)cc1OC(F)F | -26.9% | –

From PubChem BioAssay AID2551 (National Center for Advancing Translational Sciences (NCATS), 2010)
